Assay results taken from PubChem BioAssay AID596 (National Center for Advancing Translational Sciences (NCATS), 2007).
In all, about 71,000 compounds went through this assay and about 1,400 (2%) were called active. A call without a number means that no potency is given here. Not shown: some 3% with an inconclusive outcome. This excerpt belongs to a sample that is enriched for actives. Values without a mark were called inactive. Calls come from the whole dose curve; as a rule, active = well fitted curve in the direction sought with a large enough effect; inconclusive = small, poorly fitted or top-dose-only effect; inactive = no such curve, though single readings can be large or run the other way. Non-standard residues stand in square brackets, D forms with d. Residues, ends and D or L forms follow the SMILES beside them. ξ: configuration not given here. ξV = CC(C)C(N)C(=O)O
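Note: actives lower thioflavin S fluorescence by blocking filaments or displacing dye.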
Potency is the fitted concentration of half-maximal effect.

The molecules below were run against Microtubule-associated protein tau (Homo sapiens) (UniProt P10636) (assay: qHTS Assay for Tau Filament Binding). Conditions: recombinant tau filaments, thioflavin S fluorescence, 15 h, filaments grown with octadecylsulfate alongside compound; series mostly up to 57.1 µM.
Chain of Microtubule-associated protein tau (Homo sapiens) (P10636 whole entry, looked up): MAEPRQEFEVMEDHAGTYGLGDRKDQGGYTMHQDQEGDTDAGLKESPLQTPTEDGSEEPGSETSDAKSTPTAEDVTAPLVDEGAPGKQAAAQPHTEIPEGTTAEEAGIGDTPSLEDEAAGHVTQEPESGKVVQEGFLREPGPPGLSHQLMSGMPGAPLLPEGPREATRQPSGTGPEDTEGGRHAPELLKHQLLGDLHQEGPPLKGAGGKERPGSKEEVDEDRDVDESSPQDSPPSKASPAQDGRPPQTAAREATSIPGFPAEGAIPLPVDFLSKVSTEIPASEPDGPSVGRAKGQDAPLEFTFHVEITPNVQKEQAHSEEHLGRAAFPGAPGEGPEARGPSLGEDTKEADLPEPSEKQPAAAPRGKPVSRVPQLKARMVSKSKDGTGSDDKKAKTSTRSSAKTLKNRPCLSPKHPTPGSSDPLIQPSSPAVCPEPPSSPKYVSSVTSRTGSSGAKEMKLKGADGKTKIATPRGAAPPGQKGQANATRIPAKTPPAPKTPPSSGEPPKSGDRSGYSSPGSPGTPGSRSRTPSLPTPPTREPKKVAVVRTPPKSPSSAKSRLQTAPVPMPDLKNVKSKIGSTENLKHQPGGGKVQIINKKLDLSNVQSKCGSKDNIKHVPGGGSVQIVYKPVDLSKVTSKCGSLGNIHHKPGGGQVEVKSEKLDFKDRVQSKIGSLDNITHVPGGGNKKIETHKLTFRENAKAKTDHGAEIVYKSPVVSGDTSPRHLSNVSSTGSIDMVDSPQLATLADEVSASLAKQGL
In short: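 Tau 2 uM in ThS buffer dispensed; compound added; 60 uM ODS added (finals 1 uM tau, 30 uM ODS); 15 h 37 C; fluor ex450/em510.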
In the case of `CC/C=C/C/C=C/C/C=C/CCCCCCCC(=O)OCC`, the Potency is reported as “inactive”.
Molecule `NC1(C(=O)OCc2ccccc2)CCCC1` has an activity change, negative = inhibition of 6.1% [at 11.4 µM].
`CC(=O)N1CCC(C(=O)Nc2nc(-c3ccccc3)ns2)CC1` was tested, and the Potency was 10 µM (active).
For `COc1ccc(COC(=O)c2n[nH]c3ccccc23)cc1F`, the Potency was “inactive”.
With `COC(=O)c1ccc(CN(c2ccccc2OC)S(=O)(=O)c2cccs2)o1` the Potency was “inactive”.
For `CCC[C@@H]1C[C@@]1(CCC)[C@@H](NC(=O)c1ccccc1)c1ccc(C(=O)OC)cc1`, the Potency was “inactive”.
With `CCCCCCCCCCCC(=O)O` the Potency was “inactive”.
`CC(C)CNS(=O)(=O)c1ccc(OCC(=O)Nc2ccc3c(c2)OCO3)c(Cl)c1` was tested, and the Potency was “inactive”.
`O=C1CCCc2c1[nH]c1ccc(Br)cc21` was tested, and the Potency was “inactive”.
`O=C1NC(=O)[C@@](Cc2ccccc2)(c2cccnc2)N1` showed an activity change, negative = inhibition of -0.4% [at 11.4 µM].
For `COc1cccc(Cn2c(=O)cnc3cncnc32)c1`, the Potency was “inactive”.
`CC1CCCC(NC(=O)CSc2nccn2C)C1C` (stereo not given) was tested, and the Potency was “inactive”.
In the case of `COCCn1c(=O)c(-c2cc(F)cc(F)c2)nc2cncnc21`, the Potency is reported as “inactive”.
With `C/C(=C\c1ccco1)C1Nc2cccc3cccc(c23)N1` the Potency was 15.8 µM (active).
`Cc1ccc(-n2c(N)c(C(=O)N3CCOCC3)sc2=S)c(C)c1` was tested, and the Potency was “inactive”.
For `CCCC(=O)Nc1c(O)c2ccccc2[nH]c1=O`, the Potency was “inactive”.
In the case of `CCOc1cc(NC(=O)c2ccco2)c(OCC)cc1NC(=O)COc1ccccc1`, the Potency is reported as “inactive”.
`c1ccc(-c2cc(-c3nnc4sc(-c5ccccn5)nn34)[nH]n2)cc1` was tested, and the Potency was 1 µM (active).
`CN1CCN(c2ncc3nc(-c4ccc(Cl)cc4)c(=O)n(-c4ccccc4)c3n2)CC1` was tested, and the Potency was “inactive”.
For `Cc1ccc2c(NC(=O)C3CC3)cccc2n1`, the Potency was “inactive”.
For `CNc1ncnc2ccc(-c3cccc(NS(C)(=O)=O)c3)cc12`, the Potency was “inactive”.
For `CCSC1=C(C#N)C(=O)n2c1cc1c2CCCC1`, the Potency was 25.1 µM (active).
For `Cc1cccc(Br)c1`, the Potency was “inactive”.
`COc1ccc(F)cc1S(=O)(=O)Nc1ccc2c(c1)OCO2` was tested, and the Potency was “inactive”.
In the case of `CCNc1ncc2ncc(=O)n(CCc3ccccc3)c2n1`, the Potency is reported as “inactive”.
In the case of `CCCC(=O)Nc1cc(OCC)c(NC(=O)NC2CCCCC2)cc1OCC`, the Potency is reported as “inactive”.
In the case of `CCc1ccc2oc(-c3ccc(N)cc3)nc2c1`, the Potency is reported as 25.1 µM (active).
In the case of `CCc1c(C)n([O-])c2c([n+]1=O)CCCCC2`, the Potency is reported as “inactive”.
`CCCC(Cl)CCCC(Cl)CCC(Cl)CCC(Cl)CCC(Cl)CCCC(Cl)CCC` (stereo not given) was tested, and the Potency was “inactive”.
For `Cc1cc(C(=O)O)ccc1[N+](=O)[O-]`, the Potency was “inactive”.
With `COC(=O)c1cnn2c(C(F)(F)F)cc(-c3ccco3)nc12` the Potency was 15.8 µM (active).
In the case of `c1ccc(CSc2nnc(-c3ccco3)c(-c3ccco3)n2)cc1`, the Potency is reported as 7.94 µM (active).
In the case of `CCn1c(SCC(=O)NCC2CCCO2)nc2cc(S(=O)(=O)N3CCCCC3)ccc21` (stereo not given), the Potency is reported as “inactive”.
`CCCC[C@@H]1C[C@H]1C(NC(=O)c1ccco1)c1ccc(C(=O)OC)cc1` (stereo not given in full) was tested, and the Potency was “inactive”.
With `CC(C)CO` the Potency was “inactive”.
In the case of `C[N+](C)(C)CCCCCNCC12CC3CC(CC(C3)C1)C2`, the Potency is reported as 31.6 µM (active).
For `CC[C@@H]1Cc2cc(O)ccc2C2=C1c1ccc(O)cc1C[C@H]2CC`, the Potency was 25.1 µM (active).
For `O=C(c1cnccn1)N1CCC2(CCN(Cc3cc(C(F)(F)F)cc(C(F)(F)F)c3)CC2)CC1`, the Potency was “inactive”.
With `CCCCN(CC)C(=O)CN(C)S(=O)(=O)c1cccc2nsnc12` the Potency was “inactive”.
In the case of `Cc1ccc2oc(=O)ccc2c1`, the Potency is reported as “inactive”.
For `CCNc1ncc2ncc(=O)n(Cc3cccc(OC)c3)c2n1`, the Potency was “inactive”.
For `CC(=O)c1cccc(S(=O)(=O)N2CCC(n3nnc4cc(F)ccc43)CC2)c1`, the Potency was “inactive”.
`Cc1ccc(NC(=O)c2cc(-c3ccc(C)o3)nc3ccccc23)nc1` was tested, and the Potency was 10 µM (active).
`COc1ccccc1CNc1ncncc1-c1cccc(NS(C)(=O)=O)c1` was tested, and the Potency was “inactive”.
In the case of `O=C(O)CCCCC(=O)O`, the Potency is reported as “inactive”.
`CCOc1cc(C(=S)N2CCOCC2)ccc1O` was tested, and the Potency was “inactive”.
For `O=C(c1csnn1)N1CCC2(CC1)CN(c1ncccn1)C2`, the Potency was “inactive”.
For `c1coc(-c2nc3nc4ccccc4n3nc2-c2ccco2)c1`, the Potency was 3.16 µM (active).
For `O=C(NCCN1CCOCC1)[C@H](Cc1ccccc1)N1C(=O)c2ccccc2C1=O`, the Potency was “inactive”.
`COc1ccc(CCNC(=O)CCCCn2c(=O)[nH]c3ccccc3c2=O)cc1OC` was tested, and the Potency was “inactive”.
With `Cc1noc(C)c1-c1cc(NCc2cccnc2)ncn1` the Potency was “inactive”.
For `O=C(O)CC(C(=O)O)C(CC(=O)O)C(=O)O` (stereo not given), the Potency was “inactive”.
With `O=C(OCC(COC(=O)c1ccccc1)(COC(=O)c1ccccc1)COC(=O)c1ccccc1)c1ccccc1` the Potency was “inactive”.
With `Cc1ccc(C)n1C(Cc1ccccc1)C(=O)O` (stereo not given) the Potency was “inactive”.
In the case of `O=NO`, the Potency is reported as “inactive”.
`CCOC(=O)c1cn(CC(=O)Nc2ccc(C(C)C)cc2)nn1` was tested, and the Potency was “inactive”.
In the case of `COc1ccc(CCn2c(=N)c(C(=O)NCc3ccco3)cc3c(=O)n4cccc(C)c4nc32)cc1`, the Potency is reported as 2 µM (active).
`c1ccc2c(Nc3ccncc3)nc(-c3ccoc3)nc2c1` was tested, and the Potency was 7.94 µM (active).
For `CCOc1ccc(NC(=O)CCS(=O)(=O)c2cccc3nsnc23)cc1`, the Potency was “inactive”.
For `Cc1ccc(/C(=C/CN2CCCC2)c2ccccn2)cc1`, the Potency was “inactive”.
`COc1ccc(Cl)cc1S(=O)(=O)Nc1cccc(C(=O)O)c1` was tested, and the Potency was “inactive”.
`COc1ccc(N)c(OC)c1` was tested, and the Potency was “inactive”.
With `C[N+](C)(CCCCCC[N+](C)(C)CCCN1C(=O)c2cccc3cccc(c23)C1=O)CCCN1C(=O)c2cccc3cccc(c23)C1=O` the Potency was 2 µM (active).
In the case of `CCCS(=O)(=O)Nc1c(C(=O)O)[nH]c2ccccc12`, the Potency is reported as 25.1 µM (active).
With `CCc1c(C)nc2ncnn2c1N1CCC(C(=O)NCc2ccc3c(c2)OCO3)CC1` the Potency was “inactive”.
With `COCCCNC(=O)CSc1nc2ccc(N3CCOCC3)cc2c(=O)n1CCc1ccccc1` the Potency was “inactive”.
`Cc1c(C)c2c(c(C)c1O)CC[C@@](C)(CN1CCN(c3cc(N4CCCC4)nc(N4CCCC4)n3)CC1)O2` was tested, and the Potency was 12.6 µM (active).
For `Cc1c(C(=O)OCC(=O)N(CCC#N)c2ccccc2)oc2c1ccc1ccccc12`, the Potency was “inactive”.
In the case of `COCC(C)NC(=O)c1ccc(Cl)c(Cl)c1` (stereo not given), the Potency is reported as “inactive”.
`C[C@]12C=CC(=O)C=C1CC[C@@H]1[C@@H]2C(=O)C[C@@]2(C)[C@H]1CC[C@]2(O)C(=O)CO` was tested, and the Potency was “inactive”.
With `CC(C)Nc1nc(N(c2ccccc2)c2ccccc2)nc(-n2ccnc2)n1` the Potency was “inactive”.
With `C=CC(=O)OCCOCCOCCOCCOC(=O)C=C` the Potency was “inactive”.
In the case of `CC(=O)N1[C@H](C)C=C[C@]1(Cc1ccccc1)C(=O)NCc1ccccn1`, the Potency is reported as “inactive”.
With `Cc1ccnc(SCCn2c(N(C)Cc3ccccc3)nc3c2c(=O)n(C)c(=O)n3C)n1` the Potency was “inactive”.
In the case of `CC(C)(C)[Si](OCC[C@@H]1C[C@@]1(C)[C@@H](NP(=O)(c1ccccc1)c1ccccc1)c1ccccc1)(c1ccccc1)c1ccccc1`, the Potency is reported as “inactive”.
With `O=S(=O)(NCc1cccnc1)c1ccc(Br)s1` the Potency was “inactive”.
For `CCN(CC)S(=O)(=O)N1CCC(C(=O)NC(C)CCc2ccccc2)CC1` (stereo not given), the Potency was “inactive”.
`COc1cccc(-c2nc(Nc3ccncc3)c3ccccc3n2)c1` was tested, and the Potency was “inactive”.
In the case of `COC(=O)c1[nH]c2ccccc2c1NS(=O)(=O)c1ccc(OC)cc1OC`, the Potency is reported as “inactive”.
With `C=CCOC(=O)c1ccccc1C(=O)OCC=C` the Potency was “inactive”.
In the case of `CCCCC(CC)CN` (stereo not given), the Potency is reported as “inactive”.
With `COC(=O)[C@@]1(Cc2ccc(OC)cc2)[C@H]2c3cc(C(=O)N4CCCC4)n(Cc4ccc(C(F)(F)F)nc4)c3C[C@H]2CN1C(=O)c1ccccc1` the Potency was “inactive”.
In the case of `CCCCNC(=O)c1ccccc1NC(=O)c1ccccc1N(C)S(C)(=O)=O`, the Potency is reported as “inactive”.
In the case of `CC(=O)Nc1cccc(Oc2cc(C#N)c(C#N)cc2N2CCOCC2)c1`, the Potency is reported as “inactive”.
With `COCCn1c(=O)c(CCc2ccccc2)nc2cnc(N3CCNCC3)nc21` the Potency was “inactive”.
With `CC1CC(c2ccccc2)n2nc(NC(=O)c3cccs3)nc2N1` (stereo not given) the Potency was “inactive”.
In the case of `CCn1c(COc2cccc(OC)c2)nnc1SCC(=O)N1CCOCC1`, the Potency is reported as “inactive”.
`O=C1c2ccccc2C(=O)N1CCCSc1ccccc1` was tested, and the activity change, negative = inhibition was -2.3% [at 11.4 µM].
`O=C(OC1CCOC1=O)c1ccc(-c2nc3ccccc3s2)s1` (stereo not given) was tested, and the Potency was “inactive”.
With `CC(=O)NC(C(=O)NCC(N)=O)C(C)C` (stereo not given) (Ac-[ξV]-Gly-NH2) the Potency was “inactive”.
For `C/C(CC(O)(/C=N/O)c1ccccc1)=N\O` (stereo not given), the Potency was “inactive”.
With `COc1ccc(S(=O)(=O)Nc2ccc3c(c2)OCO3)cc1Cl` the Potency was 20 µM (active).
In the case of `C/C=C/C=C/C(=O)O`, the Potency is reported as “inactive”.
With `CCOc1cc(N2CCOCC2)c(OCC)cc1NC(=O)COc1cccc2cccnc12` the Potency was 25.1 µM (active).
In the case of `COc1cccc(Nc2ncc3ncc(=O)n(C4CC4)c3n2)c1`, the Potency is reported as 12.6 µM (active).
